Measured values taken from PubChem BioAssay (Tox21).
Several values for one entry are separate records, joined by “and”; a condition that tells them apart may be missing. Equal entries are not always repeated. Records with an inconclusive call do not appear. Where a call stands in place of a potency, no number is given. Where a structure was tested more than once in an assay, its records may differ in their call. Activity calls are given as the source filed them. Unless noted, the call rests on the fitted dose curve; in most records, active means well fitted curve in the direction sought with a large enough effect in the repeat runs; inconclusive means weak or mixed curves; inactive means no such curve, though single readings can be large; an effect the other way counts as inactive or inconclusive.

Key:
[1] = qHTS assay to identify small molecule antagonists of the vitamin D receptor (VDR) signaling pathway - cell viability counter screen (AID 743225); further: nearly all actives have a fitted effect of over 50% in size; further: potency means the concentration at half of the fitted maximal effect
In short: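 In this counter screen, VDR-bla HEK 293T cells receive test compound plus 3 nM final calcitriol for 16 h at 37C. Room-temperature steps of 2 h with the beta-lactamase substrate, then 30 min with CellTiter-Glo, precede the luminescence read.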

[2] = qHTS assay to identify small molecule agonists of the endoplasmic reticulum stress response signaling pathway (AID 1159516; active means well fitted activation curve with a large enough effect in the signal ratio in the repeat runs, not every such curve was filed as active; the % refers to the signal ratio)
In short: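 Reporter HeLa cells (ESRE-beta-lactamase) underwent 5 hr compound incubation at 37 C and 5% CO2 in quantitative HTS format. Detection followed 2 hr of FRET substrate loading at room temperature.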

[3] = qHTS assay to identify small molecule agonists of the endoplasmic reticulum stress response signaling pathway - cell viability counter screen (AID 1159517; calls by dose curve; further: nearly all actives have a fitted effect of over 50% in size; further: potency means the concentration at half of the fitted maximal effect)
In short: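 HeLa cells carrying an ESRE-driven beta-lactamase reporter receive compound for 5 hr at 37 C. Cell viability is then gauged with CellTiter-Glo by luminescence, 30 min at room temperature.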

[4] = qHTS assay to identify small molecule antagonists of the retinoid-related orphan receptor gamma (ROR-gamma) signaling pathway - cell viability counter screen (AID 1159520); further: nearly all actives have a fitted effect of over 50% in size; further: potency means the concentration at half of the fitted maximal effect
In short: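 Cytotoxicity was read from cellular ATP (CellTiter-Glo luminescence) after 16 hr at 37 C with 1 uM doxycycline induction. The inducer was added 2 hr after compound transfer to Tet-on ROR gamma CHO cells.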

[5] = target: Nuclear receptor ROR-gamma (Homo sapiens) (UniProt P51449); assay: qHTS assay to identify small molecule antagonists of the retinoid-related orphan receptor gamma (ROR-gamma) signaling pathway (AID 1159521; further: nearly all actives have a fitted effect of over 50% in size; further: potency means the concentration at half of the fitted maximal effect)
In short: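 Screening format: cell-based luciferase reporter in CHO cells with doxycycline-inducible RORγ. Compound pre-exposure lasts 2 h, doxycycline is 1 uM final, induction runs 16 h at 37 C, and ONE-Glo luminescence is read.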

[6] = qHTS assay to identify small molecule agonists of the AP-1 signaling pathway - cell viability counter screen (AID 1159525; calls by dose curve; further: nearly all actives have a fitted effect of over 55% in size; further: potency means the concentration at half of the fitted maximal effect)
In short: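 Luminescent ATP readout (Cell Titer Glo, 30 min RT), normalised to DMSO and tetra n-octyl ammonium bromide controls. Cells were ME-180 AP-1-bla in 0.5% dialyzed FBS Opti-MEM, with a 5 h, 37 °C compound exposure.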

[7] = qHTS assay to identify small molecule agonists of the AP-1 signaling pathway (AID 1159526; calls by dose curve; further: potency means the concentration at half of the fitted maximal effect)
[8] = target: Retinoic acid receptor RXR-alpha (Homo sapiens) (UniProt P19793); assay: qHTS assay to identify small molecule agonists of the RXR signaling pathway (AID 1159527; calls by dose curve; further: nearly all actives have a fitted effect of over 35% in size)
In short: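 Fluorescence ratio readout (460 vs 530 nm) from GeneBLAzer RXR-alpha HEK 293T cells after 16 hr compound treatment; cells seeded 5 hr beforehand in low-serum, charcoal-stripped medium.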

[9] = qHTS assay to identify small molecule antagonists of the retinoid acid receptor (RAR) signaling pathway - cell viability counter screen (AID 1159551); further: nearly all actives have a fitted effect of over 35% in size
In short: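 Seed C3RL4 cells; next day add compound, then retinol to 1 uM final; incubate 6 h at 37 C; add CellTiter-Glo; read luminescence after 30 min at RT.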

[10] = qHTS assay to identify small molecule antagonists of the retinoic acid receptor (RAR) signaling pathway (AID 1159552; further: nearly all actives have a fitted effect of over 50% in size; further: potency means the concentration at half of the fitted maximal effect)
In short: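 Using a RARE-driven luciferase construct in C3RL4 cells, retinol at 1 uM final provided the agonist stimulus while compounds were co-applied. After 6 hours at 37 C, luminescence was recorded to flag inhibitors of retinol signaling.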

[11] = qHTS assay to identify small molecule agonists of the retinoic acid receptor (RAR) signaling pathway (AID 1159553)
In short: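 Activation of retinol signaling was monitored via a RARE luciferase reporter in C3RL4 cells. After 6 hr compound treatment at 37 C, detection reagent was added for 30 min at room temperature before luminescence reading.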

[12] = qHTS assay to identify small molecule antagonists of the estrogen related receptor (ERR) signaling pathway from Tox21 library - cell viability counter screen (AID 1224834); further: nearly all actives have a fitted effect of over 30% in size; further: potency means the concentration at half of the fitted maximal effect
In short: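 CellTiter-Fluor fluorescence measured; ERR cells; 17.5 h compound incubation at 37 C; 30 min reagent step.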

[13] = qHTS assay to identify small molecule agonists of the RXR signaling pathway - cell viability counter screen (AID 1159529); further: nearly all actives have a fitted effect of over 50% in size; further: potency means the concentration at half of the fitted maximal effect
In short: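 Viability read-out for the RXR-alpha agonist qHTS: luminescent CellTiter-Glo signal after 30 min at RT. HEK 293T bla reporter cells, 2% charcoal-stripped FBS, 16 hr compound incubation; tetraoctyl ammonium bromide as cytotoxic control.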

[14] = qHTS assay to identify small molecule agonists of the NFkB signaling pathway - cell viability counter screen (AID 1159515; calls by dose curve; further: nearly all actives have a fitted effect of over 55% in size; further: potency means the concentration at half of the fitted maximal effect)
In short: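 5 hr compound treatment of NFkB-bla ME-180 cells (2,000/well, seeded overnight beforehand), followed by reporter substrate for 1.5 hr. CellTiter-Glo added afterward; luminescence after 30 min RT.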

[15] = qHTS assay to identify small molecule antagonists of the estrogen related receptor (ERR) signaling pathway (AID 1224819)
In short: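 qHTS in ERR cells, 2,000/well, 1536 format. Cpd (DMSO) added after 6 h settle, 18 h 37 C. One-Glo luminescence, 30 min RT.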

[16] = qHTS assay to identify small molecule agonists of the estrogen related receptor (ERR) signaling pathway (AID 1224820)
In short: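 Cells: ERR line from NTP, 2,000/well. Pre-incubation 6 h, 37 C/5% CO2. Compound (DMSO) pin transfer, 18 h 37 C. One-Glo, 30 min RT, luminescence.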

[17] = tested on: estrogen-related receptor alpha (ERRalpha) with PGC-1alpha coactivator, human; assay: qHTS assay to identify small molecule antagonists of the estrogen related receptor signaling pathway with the pleiotropic PPARgamma coactivator (PGC) (AID 1224821; calls by dose curve)
In short: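 Luminescent read-out (One-Glo, 30 min at room temperature) following 18 h treatment of PGC/ERR cells at 37 C with compounds delivered in DMSO. Cells had settled 6 h at 37 C/5% CO2 before dosing.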

[18] = qHTS assay to identify small molecule agonists of the estrogen related receptor signaling pathway with the pleiotropic PPARgamma coactivator (PGC) (AID 1224823)
In short: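 Steps: plate PGC/ERR cells at 2,000 cells/well; incubate 6 h, 37 C/5% CO2; pin-transfer compounds (DMSO); incubate 18 h, 37 C; add One-Glo; 30 min RT; read luminescence.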

Chain of Retinoic acid receptor RXR-alpha (Homo sapiens) (P19793 whole entry, looked up): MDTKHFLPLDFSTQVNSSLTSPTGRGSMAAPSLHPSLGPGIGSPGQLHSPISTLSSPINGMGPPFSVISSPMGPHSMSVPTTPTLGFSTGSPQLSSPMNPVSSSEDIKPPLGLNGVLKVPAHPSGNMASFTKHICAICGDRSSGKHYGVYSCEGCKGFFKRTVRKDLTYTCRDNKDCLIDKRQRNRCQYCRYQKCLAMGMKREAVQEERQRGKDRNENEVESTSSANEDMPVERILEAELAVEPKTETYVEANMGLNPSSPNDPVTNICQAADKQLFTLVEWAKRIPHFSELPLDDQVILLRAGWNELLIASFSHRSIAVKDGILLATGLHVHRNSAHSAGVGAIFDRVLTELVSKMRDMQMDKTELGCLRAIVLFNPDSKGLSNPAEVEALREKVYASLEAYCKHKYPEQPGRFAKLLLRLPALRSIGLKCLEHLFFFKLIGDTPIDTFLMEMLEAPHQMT

| Structure (SMILES) | Potency [1] | Potency [2] | Potency [3] | Potency [4] | Potency [5] | Potency [6] | Potency [7] | outcome [8] | Potency [9] | Potency [10] | Potency [11] | Potency [12] | Potency [13] | Potency [14] | Potency [15] | outcome [16] | Potency [17] | outcome [18] |
| --- | --- | --- | --- | --- | --- | --- | --- | --- | --- | --- | --- | --- | --- | --- | --- | --- | --- | --- |
| CCN | inactive | inactive | inactive | inactive | inactive | inactive | inactive | inactive | inactive | inactive | inactive | inactive | – | – | – | – | – | – |
| CCCN(CCC)CCc1c[nH]c2ccccc12 | inactive | inactive | inactive | inactive | – | inactive | 43.1 µM (active) | – | – | inactive | inactive | inactive | inactive | – | – | – | – | – |
| O=C(O)c1cc[c]([Hg][Cl])cc1 | 21.9 µM (active) | inactive | inactive | 24.3 µM (active) | 4.86 µM (active) | – | – | – | – | – | – | 13.7 µM (active) | – | – | – | – | – | – |
| CCCCN(CCCC)C(=S)[S-].CCCCN(CCCC)C(=S)[S-].[Zn+2] | 11 µM (active) | – | – | inactive | – | – | – | – | – | – | – | 15.3 µM (active) | 4.36 µM (active) | inactive | – | – | – | – |
| O=c1[nH]c2ccccc2n1C1CCN(CCCC(c2ccc(F)cc2)c2ccc(F)cc2)CC1 | 24.5 µM (active) | inactive | 49 µM (active) and 23.9 µM (active) | 24.3 µM (active) and 29.8 µM (active) | 19.3 µM (active) and 23.7 µM (active) | 19.5 µM (active) | – | – | – | 61.1 µM (active) | inactive | 30.6 µM (active) and 26.6 µM (active) | 21.9 µM (active) and 23.9 µM (active) | – | 11.9 µM (active) | inactive | 16.2 µM (active) | inactive |
| Oc1cc(Cl)c(Cl)c(Cl)c1 | 41.4 µM (active) | – | – | – | 29.1 µM (active) | – | – | – | inactive | – | – | – | – | inactive | – | – | – | – |
| Cc1cc(C)cc(OP(=O)(Oc2cc(C)cc(C)c2)Oc2cc(C)cc(C)c2)c1 | inactive | inactive | inactive | inactive | inactive | inactive | inactive | – | – | – | inactive | inactive | – | – | – | – | – | – |
| CCCCCCCCCCCCBr | – | inactive | inactive | inactive | inactive | inactive | inactive | – | – | inactive | inactive | inactive | – | – | – | – | – | – |
| CCOP(=S)(OCC)OC(Cl)C(Cl)(Cl)Cl (configuration not stated) | inactive | – | – | – | inactive | inactive | – | inactive | inactive | inactive | inactive | inactive | – | inactive | – | – | – | – |
| CC(C)CCCCCOC(=O)c1ccccc1C(=O)OCCCCCC(C)C | inactive | inactive | inactive | inactive | inactive | inactive | inactive | – | inactive | inactive | inactive | inactive | inactive | – | – | – | – | – |
| FC(F)(F)c1cccc(C2=CCN(CCc3ccc4ccccc4c3)CC2)c1 | inactive | inactive | inactive | inactive | inactive | inactive | – | inactive | – | inactive | inactive | inactive | – | – | – | – | – | – |
| ClCc1ccc(Cl)cc1Cl | inactive | – | – | – | – | inactive | inactive | inactive | inactive | – | – | inactive | inactive | inactive | – | – | – | – |
| CN(C)CCc1c[nH]c2cccc(O)c12 | inactive | inactive | inactive | inactive | inactive | inactive | – | – | inactive | – | – | inactive | – | – | – | – | – | – |
| ClC(Cl)=C(Cl)Cl | inactive | inactive | inactive | inactive | inactive | inactive | inactive | inactive | inactive | – | – | inactive | inactive | – | – | – | – | – |
| FC(Cl)(Cl)Cl | inactive | inactive | inactive | inactive | – | inactive | inactive | inactive | – | inactive | inactive | inactive | – | – | – | – | – | – |
| Oc1ccc(C2(c3ccc(O)cc3)c3ccccc3-c3ccccc32)cc1 | – | – | – | – | – | – | – | – | – | – | – | 68.6 µM (active) | 38.9 µM (active) | 54.9 µM (active) | – | – | – | – |
| Cc1cc(C)c(C2=C(OC(=O)CC(C)(C)C)C3(CCCC3)OC2=O)c(C)c1 | inactive | inactive | inactive | inactive | – | inactive | inactive | inactive | inactive | – | – | inactive | inactive | – | – | – | – | – |
| BrC(Br)Br | inactive | inactive | inactive | inactive | – | inactive | inactive | – | inactive | inactive | inactive | inactive | inactive | – | – | – | – | – |
| CC(C)CC(C)(c1ccc(O)cc1)c1ccc(O)cc1 | – | – | – | – | – | 43.8 µM (active) | – | – | inactive | inactive | inactive | 48.7 µM (active) | 55.1 µM (active) and 49 µM (active) | 49.1 µM (active) | – | – | – | – |
| CC(c1ccc(O)cc1)c1ccc(O)cc1 | inactive | inactive | inactive | inactive | inactive and 61.1 µM (active) | inactive | inactive | inactive | inactive | inactive | – | inactive | inactive | – | – | – | – | – |
| N#CCCSCCC#N | inactive | inactive | inactive | inactive | – | inactive | inactive | inactive | inactive | inactive | inactive | inactive | inactive | – | – | – | – | – |
